Methyltransferases – Primary Screen for Target Class Profiling of Small Molecule Inhibitors of Methyltransferases; purified enzyme, MTase-Glo SAH luminescence; stronger effect = lower value; calls only at 40 µM; hit rate 3.9% among 25,000; call rule not given here
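Each enzyme was reacted with SAM and its substrate, with compounds tested once at 40 uM; SAH formed was read by MTase-Glo luminescence.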
MTase-Glo counter – inhibits MTase-Glo coupling enzymes without methyltransferase. shares compounds with Methyltransferases. MTase-Glo coupled enzymes, SAH conversion luminescence, no MTase. Potency, µM (top dose mostly 57.3 µM), without a hit: at the top dose activity change, negative = inhibition, most hits filed as inhibitors. hit rate 6% among 180; active = well fitted inhibition curve with a large enough effect; note: potency is the fitted concentration of half-maximal effect
* = called active by the depositor; i = inactive; ? = inconclusive; + = active, no number; [ ] = dose if it differs, or a comment. The entries come from a sample that favours hits as a whole. % is set by controls: 0 for no effect and ±100 for the full control effect.

SMILES | Methyltransferases | others
CC(=O)NC[C@H]1C[C@@H]2CCN1C[C@@H]2c1cc(-c2ccc3ccccc3c2)nn1C | + | MTase-Glo counter=?
COc1ccccc1NC(=O)N1Cc2ccccc2-n2cccc2C1c1cc(F)cc(F)c1 (stereo not drawn) | i
CCCNC(=O)N1Cc2ccccc2-n2cccc2C1c1ccc(N(C)C)cc1 (stereo not drawn) | i
CCOc1ccccc1NC(=O)N1Cc2ccccc2-n2cccc2C1c1cc(F)cc(F)c1 (stereo not drawn) | i
CCCNC(=O)N1Cc2ccccc2-n2cccc2C1c1ccc(Cl)cc1 (stereo not drawn) | i
COc1ccc(C2c3cccn3-c3ccccc3CN2C(=O)NCc2ccc(C)cc2)cc1OC (stereo not drawn) | i
COc1cc(OC)c(NC(=O)N2Cc3ccccc3-n3cccc3C2c2ccc(F)cc2)cc1Cl (stereo not drawn) | i
Cc1c(Cl)cccc1NC(=O)N1Cc2ccccc2-n2cccc2C1c1cccs1 (stereo not drawn) | i
CNC1CCc2ccccc21 (stereo not drawn) | + | MTase-Glo counter=-2%[114 µM]
CCC1c2cccn2-c2ccccc2CN1C(=O)Nc1cccc(Cl)c1C (stereo not drawn) | i
CCOc1ccc(NC(=O)N2Cc3ccccc3-n3cccc3C2c2ccc(OC)cc2)cc1 (stereo not drawn) | i
CCc1ccc(NC(=O)N2Cc3ccccc3-n3cccc3C2c2cccc(Cl)c2)cc1 (stereo not drawn) | i
Cc1ccc(C)c(NC(=O)N2Cc3ccccc3-n3cccc3C2C(C)C)c1 (stereo not drawn) | i
COCCCNC(=O)N1Cc2ccccc2-n2cccc2C1c1ccc(OC)cc1 (stereo not drawn) | i
COc1ccc(C2c3cccn3-c3ccccc3CN2C(=O)Nc2ccc(C)c(C)c2)cc1 (stereo not drawn) | i
CCc1ccc(C2c3cccn3-c3ccccc3CN2C(=O)NCc2ccccc2)cc1 (stereo not drawn) | i
CCOc1ccc(NC(=O)N2Cc3ccccc3-n3cccc3C2c2ccccc2Cl)cc1 (stereo not drawn) | i
C=C[C@H]1CN2CC[C@H]1C[C@@H]2CNC(=O)Nc1ccc(Br)cc1 | + | MTase-Glo counter=-30%[85.7 µM]
COc1ccc(C2c3cccn3-c3ccccc3CN2C(=O)Nc2cccc(OC)c2)cc1 (stereo not drawn) | i
CN(CCc1ccccn1)C[C@H]1CN2CC[C@H]1C[C@@H]2CNC(=O)c1ccco1 | i
CCOC(=O)c1cccc(NC(=O)N2Cc3ccccc3-n3cccc3C2c2cc(F)cc(F)c2)c1 (stereo not drawn) | i
CSc1ccc(C2c3cccn3-c3ccccc3CN2C(=O)NCc2ccc(F)cc2)cc1 (stereo not drawn) | i
COC(=O)CCNC(=O)N1Cc2ccccc2-n2cccc2C1c1ccc(Cl)cc1 (stereo not drawn) | i
CCOC(=O)c1ccccc1NC(=O)N1Cc2ccccc2-n2cccc2C1c1cccs1 (stereo not drawn) | i
O=C(Nc1cccc(Br)c1)N1Cc2ccccc2-n2cccc2C1c1cccs1 (stereo not drawn) | i
SMILES | Methyltransferases | others
COC(=O)c1cccc(NC(=O)N2Cc3ccccc3-n3cccc3C2c2cc(F)cc(F)c2)c1 (stereo not drawn) | i
C=CCN1CCC2(C)c3cc(O)ccc3C[C@H]1[C@H]2C | +
CCOc1ccc(C2c3cccn3-c3ccccc3CN2C(=O)Nc2cccc(SC)c2)cc1 (stereo not drawn) | i
CCCCN1[C@@H]2CC[C@H]1CC(OC(c1ccc(F)cc1)c1ccc(F)cc1)C2 (stereo partly drawn) | +
Cc1cccc(NC(=O)N2Cc3ccccc3-n3cccc3C2C(C)C)c1 (stereo not drawn) | i
CCCN1CCO[C@H]2c3cc(O)ccc3OC[C@@H]21 | i
COc1cccc(CNC(=O)N2Cc3ccccc3-n3cccc3C2c2ccc(SC)cc2)c1 (stereo not drawn) | i
COc1ccccc1-c1cc([C@H]2CN3CC[C@H]2C[C@@H]3CNC(=O)N2CCOCC2)n(C)n1 | i
Cc1ccc(NC(=O)N2Cc3ccccc3-n3cccc3C2c2cccs2)cc1 (stereo not drawn) | i
CC(=O)NCCc1c[nH]c2ccccc12 | i

Screening data (PubChem)
